From PubChem BioAssay (EPA / NIEHS)
“And” between values parts separate entries of the source, which are not always exact repeats. Identical values can stand only once. More than one record can exist for a structure, and the calls need not agree. The source made the active and inactive calls. The calls were made as follows: active = hit-call score of the fitted dose curve at least 0.9, where 1 is the maximum; inactive = score below 0.9.

Assay: CCTE_Shafer_MEA_dev_firing_rate_mean: CCTE's Neural Network Formation Assay for Mean Firing Rate, Shafer Lab (AID 2284031);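 as to AC50: curve fitted for loss of firing so AC50 reflects decreased mean firing rate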
Method: CCTE_Shafer_MEA_dev assay is conducted using Axion Biosystems 48 well microelectrode array (MEA) plates and Maestro recording system. Each well of the MEA plate contains a grid of 16 microelectrodes embedded in the culture surface. Electrically active cells, such as neurons, can be cultured over the electrodes, and electrical activity in these cells can be recorded extracellularly. The spontaneous firing of neurons is captured from each electrode on a microsecond timescale providing both temporally and spatially precise data. […] The CCTE_Shafer_MEA_dev assay uses primary cultures of rat cortical neurons. Recordings are made on days post-plating 5, 7, 9 and 12. As these cultures mature over time, neural networks develop functional activity and form cohesive networks in which electrical activity can be highly coordinated. CCTE_Shafer_MEA_dev_firing_rate_mean is 1 of 19 assay components of the CCTE_Shafer_MEA_dev assay. It measures the frequency of spikes (action potential firings) as the total number of spikes divided by the length of the recording in a microelectrode array (MEA) using Axion Biosystems Maestro 768 channel amplifier with the AxIS adaptive spike detector. The firing rate is averaged across the active electrodes to report a well-mean value. To collapse across multiple recordings made on days post-plating 5, 7, 9 and 12, the trapezoidal area-under-the-curve of the component is calculated.Data from the assay component CCTE_Shafer_MEA_dev_firing_rate_mean was analyzed into 1 assay endpoint. This assay endpoint, CCTE_Shafer_MEA_dev_firing_rate_mean, was analyzed in the negative analysis fitting direction relative to DMSO as the negative control and baseline of activity. Using a type of functional reporter, gain or loss-of-signal activity can be used to understand electrical activity.
On the day prior to culture, each well was coated thoroughly with 150 uL of 0.05% polyethyleneimine (PEI, Sigma Cat P3143) in 50 mM HEPES (Sigma Cat H7523) at a pH of 8. The plate was incubated at 37C for one hour. PEI was rinsed out with 500 uL of sterile water three times. Plates were stored at 4C until the day of culture. This culture was plated at a seeding density of 1.5 x 10^5 cells/well on a 48-well MEA plate, prepared as described above. Cells were administered via a 25 uL media/laminin ([…]; Sigma Cat L2020-1MG) drop directly onto the microelectrode array, as adding the cells with the laminin results in better attachment than pre-coating with laminin. After 2 hours, an additional 475 uL of cortical media was added and the cells returned to the incubator. Exposure starts at day 0 of plating and is continued over twelve days of network development until the experiment is terminated. Cells are fed with fresh medium on DIV 5 and 9, following the recordings on those days. The entire volume of media in the well is exchanged and any vehicle or compound treatment is renewed. Complete details are found in OP-NHEERL/ISTD/SBB/TJS/2015-03-r0 (available on request, email shafer.tim@epa.gov). Measurement of the electrical activity is non-invasive, and recordings can be made from the same plate over multiple different days of the culture. In cortical neurons, this allows for the measurement of extracellular action potentials over the period during which networks form in the MEA plate.

| SMILES | outcome | AC50 |
| --- | --- | --- |
| CN(C)[C@@H]1C(=O)C(C(N)=O)=C(O)[C@@]2(O)C(=O)C3=C(O)c4c(O)cccc4[C@@](C)(O)[C@H]3[C@H](O)[C@@H]12 | inactive |  |
| CCOP(=O)(NC(C)C)Oc1ccc(SC)c(C)c1 (stereo unspecified) | inactive | 22 µM (active) |
| CCOP(=S)(OCC)SCCSCC | inactive |  |
| CC(C)[C@H](C(=O)O[C@H](C#N)c1cccc(Oc2ccccc2)c1)c1ccc(Cl)cc1 |  | 3.13 µM (active) |
| CC(=NC#N)N(C)Cc1ccc(Cl)nc1 | inactive |  |
| CCOP(=S)(OCC)Oc1ccc([N+](=O)[O-])cc1 | inactive |  |
| CCOP(=S)(OCC)Oc1cc(C)nc(C(C)C)n1 | inactive | 50 µM (active) |
| CSC1=N[C@@](C)(c2ccccc2)C(=O)N1Nc1ccccc1 | inactive |  |
| CC(C)N(C(=O)SCC(Cl)=C(Cl)Cl)C(C)C | inactive |  |
| CCOP(=S)(Oc1cnc(C(C)(C)C)nc1)OC(C)C (stereo unspecified) | inactive | 12.2 µM (active) |
| COP(=O)(OC)C(O)C(Cl)(Cl)Cl (stereo unspecified) | inactive |  |
| COP(=O)(OC)OC(Br)C(Cl)(Cl)Br (stereo unspecified) |  | 7.31 µM (active) and 13 µM (active) |
| CN1COCN(Cc2cnc(Cl)s2)C1=N[N+](=O)[O-] | inactive |  |
| CCOP(=O)(SC(C)CC)N1CCSC1=O (stereo unspecified) | inactive |  |
| CCCSP(=O)(OCC)Oc1ccc(Br)cc1Cl (stereo unspecified) | inactive |  |
| C#CCC1=C(C)C(OC(=O)C2C(C=C(C)C)C2(C)C)CC1=O (stereo unspecified) | inactive |  |
| CCOC(=O)CC(SP(=O)(OC)OC)C(=O)OCC (stereo unspecified) | inactive |  |

| SMILES | outcome | AC50 |
| --- | --- | --- |
| CON=C(C(=O)OC)c1ccccc1CON=C(C)c1cccc(C(F)(F)F)c1 |  | 639 nM (active) and 964 nM (active) |
| CCOP(=S)(OCC)Oc1ccc2c(C)c(Cl)c(=O)oc2c1 |  | 29.6 µM (active) |
| CCCSP(=O)(OCC)SCCC | inactive |  |
| CCOP(=S)(OCC)OC(Cl)C(Cl)(Cl)Cl (stereo unspecified) |  | 23.4 µM (active) |
| CCCCSP(=O)(SCCCC)SCCCC |  | 66.3 µM (active) and 11.5 µM (active) |
| CC1=NNC(=O)N(/N=C/c2cccnc2)C1 | inactive |  |
| O=[N+]([O-])c1cc(C(F)(F)F)c(Cl)c([N+](=O)[O-])c1Nc1ncc(C(F)(F)F)cc1Cl |  | 0.786 µM (active) |
| CC(C)=CC1C(C(=O)OCN2C(=O)C3=C(CCCC3)C2=O)C1(C)C (stereo unspecified) | inactive |  |
| CC[C@H](C)[C@H]1O[C@]2(C=C[C@@H]1C)C[C@@H]1C[C@@H](C/C=C(\C)[C@@H](O[C@H]3C[C@H](OC)[C@@H](O[C@H]4C[C@H](OC)[C@@H](NC)[C@H](C)O4)[C@H](C)O3)[C@@H](C)/C=C/C=C3\CO[C@@H]4[C@H](O)C(C)=C[C@@H](C(=O)O1)[C@]34O)O2 |  | 6.97 nM (active) and 2.42 nM (active) |
| C[N+]1(C)CCCCC1 | inactive |  |
| C[Si](Cn1cncn1)(c1ccc(F)cc1)c1ccc(F)cc1 | inactive |  |
| COP(=O)(NC(C)=O)SC (stereo unspecified) | inactive |  |
| S=C1NCCN1 | inactive |  |
| C=C(C)[C@H]1Cc2c(ccc3c2O[C@@H]2COc4cc(OC)c(OC)cc4[C@@H]2C3=O)O1 |  | 19.6 nM (active) and 16.2 nM (active) |
| CC(Oc1cccc(Cl)c1)C(=O)O (stereo unspecified) | inactive |  |
| CCOP(=O)(OCC)Oc1cc(C)nc(C(C)C)n1 | inactive |  |
